Assay outcomes as filed in PubChem BioAssay.
Sampled rows, rich in hits. Any-hit rate of the full collection: about 3.5%.
MITF inh: MITF inhibitors, primary screen, biochemical, AlphaScreen, human; Microphthalmia-associated transcription factor (Homo sapiens), O75030; AlphaScreen MITF homodimerization, bead proximity signal; inhibition, % at 2.6 µM; 0.91% of 650,000 active; AID 1259374, 2018; in the data active = inhibition above about 50%
FBW7 activator: FBW7 E3 ligase activators, primary screen, biochemical, AlphaScreen, human; F-box/WD repeat-containing protein 7 (Homo sapiens), Q969H0; AlphaScreen FBW7–phospho-cyclin E peptide binding, activator screen; normalized activity (activation), % at 26.1 µM; 0.13% of 650,000 active; AID 1259310, 2017; in the data active = normalized activity above about 1.9%;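 note: purified mutant Fbw7 with reduced substrate affinity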
GPR151 activ: activators of human GPR151, primary screen, cell-based, PathHunter beta-arrestin, luminescence; 1% of 650,000 active; PathHunter beta-arrestin GPR151 cells; activation, % at 11.2 µM; in the data active = activation above about 4.9%
Target sequence (Q8TDV0 whole entry, looked up): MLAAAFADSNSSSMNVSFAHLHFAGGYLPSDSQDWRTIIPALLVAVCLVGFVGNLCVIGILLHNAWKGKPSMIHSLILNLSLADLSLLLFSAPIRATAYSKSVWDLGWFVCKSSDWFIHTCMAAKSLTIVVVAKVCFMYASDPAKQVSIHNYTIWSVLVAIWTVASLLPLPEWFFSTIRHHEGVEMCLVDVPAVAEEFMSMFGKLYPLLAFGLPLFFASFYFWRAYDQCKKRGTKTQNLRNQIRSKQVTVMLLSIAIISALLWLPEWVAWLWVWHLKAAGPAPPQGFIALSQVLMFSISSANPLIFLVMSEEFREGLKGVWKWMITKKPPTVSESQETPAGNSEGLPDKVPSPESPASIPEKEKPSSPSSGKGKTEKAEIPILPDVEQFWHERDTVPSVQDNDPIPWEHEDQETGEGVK
TEAD-YAP inh: TEAD-YAP interaction inhibition, primary screen, TEAD-YAP interaction inhibitor project, luminescence, HEK-TIYL cells; TEAD-Gal4/YAP UAS-luciferase luminescence; inhibition, % at 9.12 µM; 1.4% of 640,000 active; in the data active = inhibition above about 32%
Hits are given with their value; i = inactive.

SMILES	MITF inh	FBW7 activator	GPR151 activ	TEAD-YAP inh
COC(=O)c1ccc(-n2c(/C=C/c3cccc4ccccc34)nc3ccccc3c2=O)cc1	i	i	i	i
CCOC(=O)C1CCCCN1Cc1ccc(OC)c(C)c1OC (stereo unspecified)	i	i	i	i
O=C(NCCO)C(=O)NCCC1CCCCN1S(=O)(=O)c1cccs1 (stereo unspecified)	i	i	i	i
COc1ccc(-n2ncc3c(Nc4cccc(F)c4)ncnc32)cc1	i	i	i	39
COc1ccc(CN2CCN(C(=O)c3ccccc3)CC2)cc1Br	i	i	i	i
CCOc1cc(N2CCN(S(=O)(=O)c3ccc(OC)cc3)CC2)nc(C)n1	i	i	i	i
Cc1ccc2sc(-c3ccc(NC(=O)c4ccc(Br)cc4)cc3)nc2c1	i	i	i	i
O=C(COc1coc(CN2CCc3ccccc32)cc1=O)N1CCCC1	i	i	i	i
Cc1ccc(C)c(S(=O)(=O)Nc2ccc3c4c(cc(=O)n3C)-c3ccccc3C(=O)c24)c1	i	i	i	i
CCOc1ccc(-c2n[nH]c3c2C(c2ccc(F)cc2)NC3=O)cc1 (stereo unspecified)	i	i	i	i
Cc1ccc(OCc2cc(C(=O)N(C)CCC3CCOCC3)no2)cn1	i	i	i	39
[O-][n+]1onc2cc(Br)cnc21	61	i	i	i
CCCOc1ccc(C2NC(=O)NC(C)=C2C(=O)OCc2ccc(OC)cc2)cc1 (stereo unspecified)	i	i	i	58
Cc1cccc(NC(=O)C2CC(=O)N(c3ccc(F)cc3)C2)c1C (stereo unspecified)	i	i	i	i
CC(C)C(=O)Nc1ccc2oc(-c3ccccc3F)nc2c1	i	i	i	71.8
Cc1nn(C)c(C)c1-c1cc(Nc2ccc(Oc3ccccc3)cc2)nc(N)n1	i	i	i	54
CC1CN(Cc2cc(Cl)c3cccnc3c2O)CC(C)O1 (stereo unspecified)	56	i	i	i
CC1CCN(C(=O)c2ccc3nc(N4C(=O)CCC4=O)sc3c2)CC1	i	1.9	i	i
Cc1nn(C)c(C)c1-c1nc(NCCCN2CCCC2=O)c2ncn(-c3ccccc3)c2n1	i	i	i	i
Cc1cccc(N2C(=O)NC(=O)/C(=C\c3cccc(O)c3)C2=O)c1	i	i	i	i
Cc1cc(Nc2ccc(C)c(F)c2)n2nc(C)nc2n1	i	i	i	i
COc1ccc(Br)cc1C1CC(=O)NC2=C1C(=O)CCC2 (stereo unspecified)	i	i	i	47
NS(=O)(=O)c1ccc(Cc2ccc([N+](=O)[O-])cc2)cc1	i	i	i	i
Oc1c(C(c2ccccn2)N2CCN(c3ccccn3)CC2)ccc2cccnc12 (stereo unspecified)	83	i	i	i
S=c1[nH]nc(-c2ccccc2)n1/N=C/C=C/c1ccco1	i	i	i	i
SMILES	MITF inh	FBW7 activator	GPR151 activ	TEAD-YAP inh
COc1cc(-c2c3cc(O)c(=O)cc-3oc3cc(O)c(O)cc23)cc(Cl)c1OC	98	i	i	i
Cc1ccc(CNc2nc3ccccc3n2C)cc1	i	i	i	75
O=C(O)CCCn1c(=O)oc2ccccc21	i	i	i	i
O=c1nc2s/c(=C\c3ccc(-c4ccccc4F)o3)c(=O)n2c2sc3c(c12)CCCC3	i	i	i	i
COc1ccc(OCC(=O)Nc2nccs2)cc1	i	i	i	68
Cc1ccc(S(=O)(=O)N2N=C3CCCCC3C2(O)C(F)(F)F)cc1 (stereo unspecified)	i	i	i	i
CCOC(=O)CN1C(=O)S/C(=C/c2ccc(I)cc2)C1=O	i	i	i	i
COc1ccc(/C=N/NC(=O)c2ccc(=O)n(C)c2)cc1	i	i	i	i
N#Cc1c(N2CCCC2)n[nH]c1NC(=O)Cc1c(Cl)cccc1Cl	i	i	i	i
FC(F)(F)c1cccc(CNc2ccnc(Nc3ccc(N4CCOCC4)cc3)n2)c1	i	i	i	64
O=C(NC1CCCC1)C(c1ccco1)N(Cc1cccs1)C(=O)c1ccco1 (stereo unspecified)	i	i	i	i
CCOc1ccc(OCC(=O)Nc2nccs2)cc1	i	i	i	79
Cc1ccc2nc(-c3ccc(NC(=O)C4CCCN4S(C)(=O)=O)cc3)sc2c1 (stereo unspecified)	i	i	i	49.5
COCCN(CC(=O)NCCc1ccccc1)C(=O)CCC(=O)Nc1cc(C)ccn1	i	i	i	33
COc1ccc(CCNC(=O)CSc2ccc3nnc(-c4ccccc4)n3n2)cc1OC	i	2.7	i	i
CCOc1cc(C=C2C(=O)N(C)C(=O)N(C)C2=O)c(Br)cc1O	i	i	i	i
CCOC(=O)C1=C(C)N=c2s/c(=C\c3ccc(N(C)C)cc3)c(=O)n2C1c1c(OC)ccc2ccc(OC)cc12 (stereo unspecified)	i	i	i	i
CCN1C(=O)S/C(=C/c2cc(C)n(-c3ccccn3)c2C)C1=O	i	i	i	68.6
COc1ccc(CCNc2nc(Nc3ccc(C(F)(F)F)cc3)nc3c2ncn3-c2ccsc2)cc1	i	i	i	i
O=C(COc1ccccc1Cl)Nc1cc([N+](=O)[O-])ccc1O	i	i	i	69.3
CCc1ccc(N2C(=O)NC(=O)/C(=C/c3cc(OC)c(O)c(OC)c3)C2=O)cc1	i	i	i	i
COc1ccccc1CNC(=O)c1ccc2c(=O)n(Cc3ccc4c(c3)OCO4)c(=S)[nH]c2c1	i	i	i	i
CCOC(=O)c1c(/N=C/c2cccc(OC)c2O)sc2c1CCN(C)C2	i	2.6	i	i
Fc1ccc(-c2csc3ncnc(NCCc4cccs4)c23)cc1	i	i	i	43
Cn1nnc(-c2ccc(Nc3nccc(-c4cc(C#N)cc(N5CCCC(O)C5)c4)n3)cc2)n1 (stereo unspecified)	i	i	i	63
SMILES	MITF inh	FBW7 activator	GPR151 activ	TEAD-YAP inh
COc1cc(C(=O)/C=C/Nc2ccc(Cl)cc2)cc(OC)c1OC	i	i	i	38
Cc1cccc(C)c1NC(=O)Cn1c(-c2nonc2N)nc2ccccc21	i	i	i	i
C1=C(N2CCOCC2)C2CC=C(N3CCOCC3)C(C1)C2	i	i	i	i
CCC1(C)Cc2c(sc3nc(SCC(=O)O)[nH]c(=O)c23)CO1 (stereo unspecified)	i	i	i	i
O=c1c(O)cc2c(-c3ccccc3)c3cc(O)c(O)c(Br)c3oc-2c1Br	96	i	i	i
COc1ccc(C(=O)O/N=C(\N)c2ccccn2)c(OC)c1	i	i	i	41
COc1cc(C2C(C#N)=C(N)Oc3ccc4ccccc4c32)cc(OC)c1OC (stereo unspecified)	i	i	i	47.8
COc1cc(Nc2nccn3c(-c4ccc(F)c(Cl)c4)cnc23)cc(OC)c1OC	i	i	i	53
CN(CC(=O)Nc1ccccc1Br)S(=O)(=O)c1cccs1	i	5.8	i	i
COC(=O)C1=C(N)n2c(s/c(=C/c3ccco3)c2=O)=C(C(=O)OC)C1c1ccco1 (stereo unspecified)	i	i	i	49.1
